From publication PMC6212790, “How bacterial xenogeneic silencer rok distinguishes foreign from self DNA in its resident genome”
The full ranking holds about 33,000 sequences; the median of “e-score” is about -0.037, and the highest 2% start at about 0.34. The list comes from a sample in which the highest values are over-represented; it also holds similar and randomly drawn sequences.

These sequences were tested against T1, GST-Rok (full length) (Bacillus subtilis subsp. subtilis str. …, UniProt O34857 1-191) (assay: protein binding microarray; Rok is a gene silencer of Bacillus subtilis; high values mean tight binding). Settings: protein: recombinant; tags: GST (pTH5325, pDEST15-Magic modified); dsDNA, one strand shown.
T1 sequence: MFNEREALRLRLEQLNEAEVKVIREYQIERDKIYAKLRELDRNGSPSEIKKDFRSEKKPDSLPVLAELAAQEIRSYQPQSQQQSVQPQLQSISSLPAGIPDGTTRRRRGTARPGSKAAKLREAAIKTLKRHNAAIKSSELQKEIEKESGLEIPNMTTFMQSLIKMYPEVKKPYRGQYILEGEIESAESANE
Summary of the method: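 Each has a 25-mer constant primer and a 35-mer variable part from a de Bruijn sequence of order 10, covering every non-palindromic 8-mer at least 32 times (palindromic 16). Preference for each 8-mer is given as a rank-based, unitless enrichment score (E-score). Its range runs from 0.5 (most favored) to −0.5 (most disfavored).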

| Sequence | binding signal [E-score] |
| --- | --- |
| AGTGATTG | -0.118 |
| CAGTGCGG | -0.0903 |
| CCATCCGC | -0.114 |
| CTAATATA | 0.349 |
| ATTACTAC | 0.355 |
| AATTTTCG | 0.139 |
| ATTTCTAC | 0.408 |
| CGACAGCG | -0.036 |
| CATCTACA | 0.177 |
| GCGACTTA | 0.0295 |
| GTAGTTAA | 0.431 |
| CATATCGA | 0.0224 |
| AACGACAG | 0.0268 |
| CCCAGTAG | 0.151 |
| TGCTGCAA | -0.149 |
| GATAGATC | 0.273 |
| ACTAGTGG | 0.00757 |
| GTCAAAAC | 0.00409 |
| CGTAATTA | 0.328 |
| CAAATGTA | 0.289 |
| GAAATGTC | 0.126 |
| ACCATGTG | -0.159 |
| TCTATAGA | 0.36 |
| CGTATATC | 0.196 |
| ACAGTGTC | 0.114 |
| ATCTTTAA | 0.0286 |

| Sequence | binding signal [E-score] |
| --- | --- |
| AACTACAT | 0.419 |
| AAGTACTG | 0.114 |
| CACTAAAA | 0.293 |
| GCTCCGGA | -0.102 |
| ACGATTCA | -0.00504 |
| AGATAGAG | 0.026 |
| CGACTACG | -0.0988 |
| CTATAGTC | 0.096 |
| ATTTTTAA | -0.0198 |
| CGGTAGAA | 0.417 |
| CTATTATA | 0.366 |
| CGTCCTAA | -0.0629 |
| CGAACTGC | -0.11 |
| ATAGAATG | 0.181 |
| CCTACCAC | 0.224 |
| AAGACGTA | 0.132 |
| ATAGCTAC | 0.333 |
| CAATGGAG | -0.17 |
| GTAATTTA | 0.355 |
| AACTACTC | 0.381 |
| ATATTGTG | 0.172 |
| CCTGCGAA | -0.196 |
| ACGGCTTA | -0.0338 |
| ACTTACAG | -0.0639 |
| CACTAAGC | -0.0899 |
| CGTAGTCC | -0.0635 |

| Sequence | binding signal [E-score] |
| --- | --- |
| ACCACTAG | 0.0844 |
| AGCTTAGG | 0.072 |
| AGGTAGAA | 0.419 |
| CTTGTATA | 0.219 |
| GAAACTTC | 0.224 |
| AAACCCGT | -0.0147 |
| GACTACAA | 0.12 |
| ATTAACTG | 0.14 |
| CAGATATA | 0.165 |
| CACTACAG | -0.0355 |
| CTCACTGC | 0.0486 |
| CGAGCCAC | -0.119 |
| AATCTCCG | 0.0469 |
| CTTAATGC | 0.13 |
| GAAGACTC | -0.114 |
| GGGTAGCA | -0.00107 |
| AATTGACT | 0.16 |
| AGCTACAC | 0.191 |
| ATTATCTA | 0.412 |
| GGTAGACA | 0.0655 |
| GTAATAGA | 0.257 |
| ATGGACAT | 0.0858 |
| ATACGGTA | 0.348 |
| ACTAAAAC | 0.303 |
| GAGTACGA | 0.0148 |
| AATTTCGA | 0.352 |

| Sequence | binding signal [E-score] |
| --- | --- |
| CGTGAACA | 0.0255 |
| ATCAATGA | 0.0966 |
| ATTACTGG | -0.0684 |
| AGATGTAA | 0.17 |
| CATACTAC | 0.376 |
| AACTTTGA | -0.0517 |
| GCCATCTA | 0.0099 |
| CGAACTAC | 0.358 |
| CATAAAGA | 0.0223 |
| GTAAGCAA | 0.0243 |
| ATTACTAG | 0.398 |
| ACAAGTCG | -0.122 |
| TACTAAAA | 0.434 |
| ATAAAGAA | -0.0956 |
| GTGGTAGA | 0.435 |
| ATTGTTTC | 0.228 |
| AGTGAAGA | -0.00169 |
| GTACATAC | 0.28 |
| AGGAAGTG | -0.139 |
| CATACTAG | 0.312 |
| AAGTATAT | 0.348 |
| GGCAGTAC | -0.0236 |
| GGAGCAAC | -0.104 |
| AGCAGAGA | -0.129 |
| CAATTTAC | 0.288 |
| CGTAAAAA | 0.0957 |

| Sequence | binding signal [E-score] |
| --- | --- |
| CGAACCCG | -0.099 |
| GCTCTCAA | -0.174 |
| CGAACGTA | 0.0863 |
| GCTTCAAC | 0.127 |
| CGCTCTGA | -0.0888 |
| ATGTAAAT | 0.376 |
| ATAATTAT | 0.268 |
| CTAGAAAC | 0.3 |
| GTATTGTA | 0.238 |
| ATGCTAGC | 0.313 |
| AAGTGGAG | -0.191 |
| CTACATGA | 0.347 |
| ATAGTAAG | 0.282 |
| GACGTAGC | 0.0184 |
| ATTTTTAC | 0.335 |
| CGATATAC | 0.239 |
| AGCTGGGG | -0.188 |
| CTCCATTC | 0.0472 |
| AGTACAAA | 0.343 |
| CAAACTAG | 0.329 |
| ATATATCA | 0.398 |
| CATATATA | 0.38 |
| ATGTAGTG | 0.211 |
| CATATTTA | 0.324 |
| CCGTTTTA | 0.0815 |
| AAATATCT | 0.355 |

| Sequence | binding signal [E-score] |
| --- | --- |
| ATCCTATG | 0.106 |
| CTATTCTA | 0.128 |
| AACGGTGG | 0.0395 |
| AATGTAGG | 0.174 |
| CATACATA | 0.366 |
| TGGCCGAA | -0.123 |
| GTGATTTA | 0.06 |
| ATACTAGG | 0.225 |
| ACATAAGT | 0.127 |
| GAGTACCA | -0.0678 |
| ACCGGCAT | -0.0275 |
| ACAGTATA | 0.343 |
| TAATTTAA | 0.356 |
| ACTAGAAT | 0.356 |
| CATAAAAG | 0.102 |
| AATATATA | 0.469 |
| AGACTGGA | -0.123 |
| CGATATTC | 0.194 |
| ACTTTCTA | 0.386 |
| GAAATACC | 0.175 |
| AATTACCG | 0.32 |
| CAATATTC | 0.21 |
| GTACGGCA | -0.048 |
| CACATGTA | 0.284 |
| AATTACCT | 0.357 |
| GGAAACTA | 0.362 |

| Sequence | binding signal [E-score] |
| --- | --- |
| AGTCTGAC | -0.198 |
| ACTGGCGG | -0.0567 |
| ATGGTACG | 0.183 |
| GTCTACAA | 0.11 |
| AGTGGGCA | -0.0765 |
| CAATGTAC | 0.263 |
| TTACTAAA | 0.32 |
| AATTCCGT | -0.114 |
| AGTCAATA | 0.322 |
| TAATTATA | 0.385 |
| ATAGTTGA | 0.228 |
| ACATTTAC | 0.313 |
| ATACTACC | 0.36 |
| AGATTGGC | 0.136 |
| AAATGTAC | 0.343 |
| ATGATATA | 0.389 |
| AAAGAACA | -0.199 |
| ATTCACGA | -0.0154 |
| ATAGATTC | 0.374 |
| GCTGCTGA | -0.177 |
| CTGGTATA | 0.303 |
| ATGATATG | 0.172 |
| TCTATCAA | 0.212 |
| CTACTTTA | 0.31 |
| AATTGACG | 0.213 |
| CATATTAA | 0.268 |

| Sequence | binding signal [E-score] |
| --- | --- |
| ATGAATTG | 0.0516 |
| GACTGATA | 0.238 |
| ACCATAGT | 0.207 |
| GACCAAGA | 0.0064 |
| CCTACCTC | 0.0499 |
| ATTCGAAA | 0.159 |
| TACTAATA | 0.346 |
| ACAGAGGC | -0.125 |
| CCTCGGTA | 0.0273 |
| CTGATATA | 0.204 |
| AGCTCCAG | -0.0852 |
| AATATAAC | 0.193 |
| CTACAACC | 0.119 |
| ACTACTTC | 0.193 |
| ACTACAAT | 0.344 |
| ATGTTGGC | 0.0169 |
| GGTACAAC | -0.0759 |
| ATCTAATG | 0.241 |
| AGGTAGTC | 0.0956 |
| GTAGAGAA | 0.189 |
| ACTATTGA | 0.288 |
| GTCTACCA | 0.0944 |
| AAAGTCGA | -0.0163 |
| ACCAATCC | 0.0382 |
| CCCAGCGC | -0.157 |
| TACAACTA | 0.368 |

| Sequence | binding signal [E-score] |
| --- | --- |
| AACGTTAG | 0.344 |
| AGGCTTAA | -0.159 |
| ACTAGTGA | 0.172 |
| TACCTAAA | 0.37 |
| CATTTCTA | 0.288 |
| ATAGATAG | 0.34 |
| AATTACTA | 0.434 |
| AACTTCGG | -0.044 |
| CATTATAG | 0.255 |
| ACTCGCAC | -0.112 |
| AGGCTTCG | -0.0947 |
| CCTATGCC | -0.0371 |
| AATGGAGT | 0.0603 |
| AAGATGAC | 0.0776 |
| CTCTATTC | 0.00987 |
| TACATGTA | 0.339 |
| ATACTGTG | 0.0179 |
| TATACTAA | 0.364 |
| CACTACTG | -0.0214 |
| ATTATAAA | 0.157 |
| GTGCTTTA | -0.00122 |
